This passage reports z-score, composite z-score and outcome results from PubChem BioAssay.

Assay [1] is described as follows: HepG2 liver cancer cell viability effects, profiling panel, resazurin fluorescence, 24 h, PK04 Diversity Set (AID 1172). To be noted: higher = more signal. On the technique in general: Alamar Blue is a resazurin reagent that responds to reducing activity.
Assay [2] is described as follows: basal S. cerevisiae growth modulation, no modifier, primary screen, OD600, strain BY4716, 24 h, basal condition (AID 1173). To be noted: OD600, 24 h, higher = more signal, called active from +8 up or from −8 down.
Assay [3] is described as follows: MM1S myeloma cell viability, profiling panel, resazurin fluorescence, basal, 24 h, PK04 Diversity Set (AID 1174).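 Also: MM1S multiple myeloma cell line.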 To be noted: higher = more signal, called active from +8 up or from −8 down.
Assay [4] has as its target Dihydroorotate dehydrogenase (quinone), mitochondrial (Plasmodium falciparum (isolate 3D7)) (UniProt Q08210). Nature of the assay: PfDHODH enzyme inhibitors, primary screen, biochemical, C-terminal His tag, absorbance 600 nm (AID 1175).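 Also: recombinant parasite enzyme with a five histidine tag at its C terminus.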 To be noted: DCIP absorbance 600 nm, higher = more signal, called active from +8 up or from −8 down.
Assay [5] is described as follows: P. aeruginosa biofilm formation inhibitors, primary screen, strain PAO1, LB-PBS medium, absorbance 600 nm (AID 1176). To be noted: P. aeruginosa PAO1 growth/biofilm, A600, 12 h; higher = more signal.
Assay [6] can be described thus: S. cerevisiae RM11-1a growth modifiers, primary screen, strain RM11-1a, OD600, basal, 24 h (AID 1177).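 Also: cultures grown under basal conditions with no added stressor.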 To be noted: OD600, 24 h, higher = more signal, called active from +8 up or from −8 down.
Assay [7] can be described thus: E. coli acrAB mutant growth effects, primary screen, E. coli filamentation inducers, strain DRC39, OD650, 24 h (AID 1178).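 Also: growth measured as culture turbidity by optical density at 650 nm.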 To be noted: higher = more signal, called active from +8 up or from −8 down.
The nature of assay [8]: E. coli acrAB mutant growth effects, primary screen, E. coli filamentation inducers, strain DRC39, OD650, 48 h (AID 1179).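 Also: screen aims at cell division blockers that make cells filament.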 To be noted: E. coli DRC39 delta-acrAB growth, higher = more signal, called active from +8 up or from −8 down.
Assay [9] is described as follows: RPMI8226 myeloma cell viability, profiling panel, resazurin fluorescence, basal, 24 h, PK04 Diversity Set (AID 1180).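 Also: RPMI8826 multiple myeloma cell line at 5000 cells per well.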 To be noted: higher = more signal.
Assay [10] deals with E3 ubiquitin-protein ligase XIAP (Homo sapiens) (UniProt P98170). Nature of the assay: XIAP binders, primary screen, biophysical, small-molecule microarray, fluorescence 635 nm (AID 1181).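 Also: score merges 667 nm emission and signal to noise over triplicate slides.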 To be noted: small-molecule microarray binding, higher = more signal.
Assay [11] deals with XIP peptide (Xip251-270) binding. Nature of the assay: small-molecule binders of XIP peptide, primary screen, biochemical, small-molecule microarray, fluorescence 635/667 nm, 0.1 µg/mL protein (AID 1182). To be noted: fluorescent protein binding, 635 nm, higher = more signal, called active from +8 up or from −8 down.
Assay [12] concerns XIP peptide (Xip251-270). In words: small-molecule binders of XIP peptide, primary screen, biochemical, small-molecule microarray, fluorescence 635/667 nm, 0.5 µg/mL protein (AID 1183). To be noted: small-molecule microarray binding, fluorescence 635 nm; higher = more signal.
Assay [13] in a line: Plasmodium falciparum growth inhibition, primary screen, strain 3D7, DAPI fluorescence, 100 nL (AID 1184).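 Also: parasites grown inside human red blood cells in medium with human serum.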 To be noted: P. falciparum 3D7 growth, 3 d, higher = more signal.
The target in assay [14] is Homeobox protein Hox-A13 (Mus musculus) (UniProt Q62424). Nature of the assay: inhibitors of HoxA13-DNA binding, primary screen, biochemical, fluorescence polarization, labeled oligonucleotide (AID 1185). To be noted: 15 min, higher = more signal, called active from +8 up or from −8 down. In general terms: Polarisation of emitted light reports the rotation of a fluorescent probe.

Assay [15] in a line: inhibitors of hydroxyurea-induced Chk1 phosphorylation, primary screen, imaging, HeLa, phospho-Chk1 antibody, percent positive cells (AID 1186). To be noted: hydroxyurea-induced phospho-Chk1 immunofluorescence imaging, higher = more signal.
Assay [16] can be described thus: inhibitors of hydroxyurea-induced Chk1 phosphorylation, primary screen, imaging, HeLa, phospho-Chk1 nuclear intensity (AID 1187). To be noted: hydroxyurea-induced phospho-Chk1 immunofluorescence imaging, higher = more signal.
Assay [17] can be described thus: Cryptococcus neoformans growth inhibition, dose response, Alamar Blue, cherry-picks (AID 686998;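 active = falling signal with fitted half-maximal potency no higher than twice the top valid tested dose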). To be noted: 24 h; series mostly up to 35 µM.
Assay [18] is described as follows: inducers of Cryptococcus neoformans cell lysis, dose response, AK release luminescence, cherry-picks (AID 687000;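 active = fitted dose curve reaches 40% lysis signal rise at or below the highest valid concentration tested for that sample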;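 also: luminescent detection of adenylate kinase leaking from lysed yeast; 0% = median neutral control signal and 100% = double that signal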). To be noted: C. neoformans lysis, adenylate kinase release luminescence, 4 h, 100% = twice the neutral-control signal; series mostly up to 15 µM.
Assay [19] is described as follows: HepG2 cell cytotoxicity, dose response, cytotoxicity control, cherry-picks, set 2 (AID 687002;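 active = a dose-response fit showing signal loss, with half-maximal concentration no higher than twice the top tested dose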). To be noted: HepG2 viability, ATP luminescence (CellTiter-Glo), 48 h; series mostly up to 26 µM. A general note: Cellular ATP, detected with luciferase, serves as a proxy for viable cell number.
The nature of assay [20]: HeLa cell cytotoxicity, dose response, cytotoxicity control, ATP luminescence, cherry-pick samples (AID 687004;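 active = a fitted half-maximal concentration no higher than twice the top valid tested dose, with signal falling as cells die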;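 also: 0% = neutral control median and -100% = staurosporine 10 µM control median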). To be noted: HeLa viability, ATP luminescence (CellTiter-Glo), 48 h; series mostly up to 26 µM.

The structures appear in SMILES notation. For some assays here: Potency and affinity values are given separately. Records with an inconclusive call do not appear. Active and inactive are the calls of the source. Unless noted, no rule for the calls is given here.

Chain of Dihydroorotate dehydrogenase (quinone), mitochondrial (Plasmodium falciparum (isolate 3D7)) (Q08210 whole entry, looked up): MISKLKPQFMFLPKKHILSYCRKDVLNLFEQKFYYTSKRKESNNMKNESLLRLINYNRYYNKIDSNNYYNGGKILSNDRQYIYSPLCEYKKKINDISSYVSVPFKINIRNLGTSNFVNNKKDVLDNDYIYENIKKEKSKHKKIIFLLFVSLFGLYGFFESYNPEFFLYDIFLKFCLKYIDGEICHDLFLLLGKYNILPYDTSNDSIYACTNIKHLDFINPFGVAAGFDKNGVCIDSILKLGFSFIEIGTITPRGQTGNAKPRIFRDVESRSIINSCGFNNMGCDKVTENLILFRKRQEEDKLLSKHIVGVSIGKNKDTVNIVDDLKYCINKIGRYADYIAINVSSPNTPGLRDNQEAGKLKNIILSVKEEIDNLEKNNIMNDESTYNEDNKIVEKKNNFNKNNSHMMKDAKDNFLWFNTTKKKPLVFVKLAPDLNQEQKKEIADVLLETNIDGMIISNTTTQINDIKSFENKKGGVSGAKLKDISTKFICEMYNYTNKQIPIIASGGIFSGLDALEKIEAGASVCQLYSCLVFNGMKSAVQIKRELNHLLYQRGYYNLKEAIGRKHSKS
Chain of E3 ubiquitin-protein ligase XIAP (Homo sapiens) (P98170 whole entry, looked up): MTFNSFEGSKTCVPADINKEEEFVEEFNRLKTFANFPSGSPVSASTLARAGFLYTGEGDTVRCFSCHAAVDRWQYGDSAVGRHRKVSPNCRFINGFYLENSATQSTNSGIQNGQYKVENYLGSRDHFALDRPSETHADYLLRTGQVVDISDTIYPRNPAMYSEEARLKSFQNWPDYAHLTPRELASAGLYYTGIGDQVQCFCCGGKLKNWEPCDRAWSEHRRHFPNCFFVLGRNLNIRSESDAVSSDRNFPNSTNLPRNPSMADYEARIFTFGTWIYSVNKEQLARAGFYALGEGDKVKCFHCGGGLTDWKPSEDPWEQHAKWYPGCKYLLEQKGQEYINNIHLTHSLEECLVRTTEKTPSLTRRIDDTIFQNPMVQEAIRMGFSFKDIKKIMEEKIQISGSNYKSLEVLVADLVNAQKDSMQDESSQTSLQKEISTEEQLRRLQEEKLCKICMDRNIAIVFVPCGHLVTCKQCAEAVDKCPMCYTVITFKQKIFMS
Chain of Homeobox protein Hox-A13 (Mus musculus) (Q62424 whole entry, looked up): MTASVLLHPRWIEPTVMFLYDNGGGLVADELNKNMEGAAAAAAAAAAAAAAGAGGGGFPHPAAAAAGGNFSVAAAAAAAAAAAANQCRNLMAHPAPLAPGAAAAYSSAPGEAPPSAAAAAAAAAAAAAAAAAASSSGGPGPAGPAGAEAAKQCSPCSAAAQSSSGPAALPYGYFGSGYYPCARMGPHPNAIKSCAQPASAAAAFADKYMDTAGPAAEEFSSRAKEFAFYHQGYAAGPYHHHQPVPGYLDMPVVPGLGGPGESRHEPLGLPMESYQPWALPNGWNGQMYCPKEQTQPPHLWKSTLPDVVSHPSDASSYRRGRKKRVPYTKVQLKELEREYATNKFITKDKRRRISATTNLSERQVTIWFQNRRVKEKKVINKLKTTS

As to `CC1=C([C@H](O)CCc2ccccc2)[C@H](CO)[C@@H]2C(=O)N(Cc3ccccc3)C(=O)[C@@H]2C1`, the z-score in [1] is 0.325; in assay [2] it was -3.02 (inactive); in [3], 0.169 (inactive); in [5] it was 0.0694 (inactive); in [6] it was 0.0743 (inactive); in assay [7] it was 1.6 (inactive). For the same molecule, the z-score in [8] is 0.204 (inactive); in [9], 0.308; in assay [13], -0.793; in assay [14], -4.92 (inactive); in [15] it was -0.698 (inactive); in [16], -0.835 (inactive). Also, the composite z-score in [4] is -1.68 (inactive); in assay [10], 0.201; in [11], -0.241 (inactive); in [12], -0.0644.

`NC(=O)NCC#Cc1ccc2c(c1)[C@]1(C(=O)N2)[C@H](C(N)=O)[C@H]2C(=O)O[C@H](c3ccccc3)[C@H](c3ccccc3)N2[C@@H]1c1ccccc1OCCO`: the z-score in [1] is 0.979; in [2] it was -0.275 (inactive); in assay [3], 0.369 (inactive); in [5], 0.75 (inactive); in assay [6], 0.785 (inactive); in assay [7] it was 0.285 (inactive). The z-score in [8] is 0.0072 (inactive); in assay [9], 0.295; in assay [13], 0.257; in assay [14], -4.44 (inactive); in assay [15] it was 0.113 (inactive); in [16], 0.158 (inactive). The composite z-score in assay [4] was -0.793 (inactive); in assay [10], 0.234; in [11], 0.212 (inactive); in assay [12], 0.473. For the same molecule, the molecule was called inactive in assay [17], in [18], in assay [19] and in assay [20].

Regarding `COCCOC(=O)N1C(=O)[C@@]2(c3cc(C#CCCO)ccc31)[C@H](c1ccc(OCCO)cc1)N1[C@H](c3ccccc3)[C@H](c3ccccc3)OC(=O)[C@H]1[C@@H]2C(=O)NC[C@H](O)c1ccccc1`, the z-score was 0.542 in [1]; 1.64 (inactive) in [2]; -0.149 (inactive) in assay [3]; 1.39 (inactive) in [5]; 2.33 (inactive) in [6]; 0.0733 (inactive) in assay [7]. Further, the z-score in [8] was -0.534 (inactive); in assay [9], 0.471; in assay [13], -2.1; in [14], -1.24 (inactive); in [15], -0.234 (inactive); in [16], -0.341 (inactive). Also, the composite z-score in assay [4] was 1.06 (inactive); in [10] it was 0.106; in assay [11], 0.405 (inactive); in assay [12], 0.765.

Regarding `CCOC(=O)C1=CCC(c2cccc3ccccc23)N(S(=O)(=O)c2ccc(C)cc2)C1` (stereo unspecified), the z-score in assay [1] is -0.739; in assay [2], 0.66 (inactive); in [3] it was -1.56 (inactive); in assay [5], 0.518 (inactive); in [6], -0.225 (inactive); in [7] it was -0.601 (inactive). Moreover, the z-score is 0.0759 (inactive) in assay [8]; -3.43 in assay [9]; -1.77 in assay [13]; -1.57 (inactive) in assay [14]; 0.18 (inactive) in assay [15]; -0.129 (inactive) in assay [16]. Moreover, the composite z-score in assay [4] is -0.384 (inactive); in assay [10], 0.397; in assay [11], 0.225 (inactive); in [12], 0.449.

Take `Cc1ccc(N2C(=O)c3ccccc3[C@](C)(C(=O)NCC(C)C)[C@@H]2c2ccc(CO)cc2)nc1`: the z-score in assay [1] is 0.1; in [2], 0.726 (inactive); in [3], -0.558 (inactive); in [5], 0.14 (inactive); in [6], 1.42 (inactive); in assay [7], 0.401 (inactive). Also, the z-score in assay [8] was -0.247 (inactive); in [9], -0.481; in assay [13], 0.11; in [14], -2 (inactive); in assay [15], 0.341 (inactive); in assay [16], 0.123 (inactive). For the same molecule, the composite z-score was 1.08 (inactive) in assay [4], -0.0095 in assay [10], -0.223 (inactive) in [11] and -0.662 in assay [12].

Regarding `C=C[C@H](OC)[C@@H](OC(=O)Nc1ccc(SC)cc1)c1ccc(O)c(F)c1`, the z-score in assay [1] is -0.0359; in assay [2] it was -2.99 (inactive); in [3], 0.0545 (inactive); in assay [5], 1.88 (inactive); in assay [6] it was -0.703 (inactive); in [7] it was 0.543 (inactive). Also, the z-score was 0.519 (inactive) in assay [8]; 0.035 in assay [9]; 0.188 in assay [13]; -2.14 (inactive) in assay [14]; -1.07 (inactive) in assay [15]; -0.478 (inactive) in assay [16]. The composite z-score in assay [4] was -2.05 (inactive); in [10] it was -0.192; in assay [11] it was 2.52 (inactive); in assay [12], 0.719.

As to `O=C/C=C/c1ccc(/C=C/c2ccccc2)cc1`, the z-score was 0.555 in assay [1]; -16.4 (active) in [2]; 0.408 (inactive) in assay [3]; 0.668 (inactive) in assay [5]; -1.01 (inactive) in assay [6]; 2.11 (inactive) in assay [7]. Besides, the z-score is 1.56 (inactive) in assay [8]; -3.21 in assay [9]; 3.9 in [13]; 0.0626 (inactive) in assay [14]; 0.144 (inactive) in assay [15]; 0.848 (inactive) in assay [16]. Also, the composite z-score in assay [4] was -1.43 (inactive); in assay [10] it was -0.242; in [11], -0.837 (inactive); in assay [12] it was -0.443.
